# PubChem BioAssay (NCATS)
# Results filed as inconclusive are left out. Activity calls are given as the source filed them. Unless noted, calls follow the shape of the dose curve; as a rule, active = well fitted curve in the direction sought with a large enough effect; inconclusive = small, poorly fitted or top-dose-only effect, or another doubt; inactive = no such curve, though single readings can be large; an effect the other way counts as inactive or inconclusive.
# Tests used:
# [1] = molecular target: Thyroid hormone receptor beta (Homo sapiens) (UniProt P10828); experiment: qHTS assay for small molecule agonists of thyroid hormone receptor beta signaling (AID 588545; calls by dose curve)
# Procedure, shortened: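 Agonist-mode beta-lactamase reporter assay, HEK 293 cells, 2% charcoal/dextran FBS; cells plated 4 hrs, compound 18 hrs at 37 C, CCF4 2 hrs RT. Normalized to 10 nM T3 (100%) and DMSO (0%); Hill fit gives EC50, efficacy.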
# [2] = qHTS assay for small molecule antagonists of retinoid X receptor alpha signaling (AID 588546; active = well fitted inhibition curve with a large enough effect in the signal ratio, with a control signal flat, not every such curve was filed as active; the % refers to the signal ratio;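 also: cells stimulated with 9-cis-retinoic acid as agonist; % is scaled to controls: 0 for no effect and ±100 for the full control effect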); details: HEK293T RXRa-UAS-bla, beta-lactamase ratio, antagonist mode; measured here: W530 green channel, cytotoxicity proxy
# Procedure, shortened: (§1)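 Beta-lactamase reporter inhibition, read as CCF4 fluorescence ratio (ex 405, em 460/530 nm) after 2 h at RT. HEK293T UAS-bla cells, 2500/well, were stimulated with 9-cis-RA at 500 or 100 nM final alongside test compound for 18 h at 37 C.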
# [3] = molecular target: Retinoic acid receptor RXR-alpha (Homo sapiens) (UniProt P19793); experiment: as above; details: HEK293T RXRa-UAS-bla, beta-lactamase ratio, antagonist mode
# Procedure, shortened: as §1
# [4] = molecular target: Thyroid hormone receptor beta (Homo sapiens) (UniProt P10828); experiment: qHTS assay for small molecule antagonists of thyroid hormone receptor beta signaling (AID 588547; active = well fitted inhibition curve with a large enough effect in the signal ratio, with a control signal flat, not every such curve was filed as active; the % refers to the signal ratio;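 also: cells stimulated with 0.4 nM T3 agonist during compound exposure; series mostly up to about 77 µM; % is scaled to controls: 0 for no effect and ±100 for the full control effect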); details: TR-UAS-bla HEK293, beta-lactamase ratio, antagonist mode, 18 h
# Procedure, shortened: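 Inhibition of T3-driven (0.4nM final) beta-lactamase reporter activity was measured over 0.59 nM to 92 uM compound after 18 h at 37 C. The cells were GripTite HEK293 TR-UAS-bla in charcoal/dextran-stripped serum, with CCF4 ratio read-out and IC50 from Hill fits.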
# [5] = molecular target: Voltage-gated inwardly rectifying potassium channel KCNH2 (Homo sapiens) (UniProt Q12809); experiment: qHTS Assay for Small Molecule Inhibitors of the Human hERG Channel Activity (AID 588834);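 also: top concentration of the series differs between compounds; % is scaled to controls: 0 for no effect and ±100 for the full control effect; lower thallium flux fluorescence means stronger hERG block; nearly all actives have a fitted effect of over 50% in size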
# Procedure, shortened: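 hERG-BacMam U2OS, 2000 cells/well; 0.7X FluxOR loading 1 hr RT dark; cpd ~10 min 37 °C; stim buffer; FDSS fluorescence 2 min @ 1 s; AC50 Hill fit.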
# [6] = qHTS assay for small molecule agonists of the antioxidant response element (ARE) signaling pathway (AID 651741; active = well fitted activation curve with a large enough effect in the signal ratio; the % refers to the signal ratio; also: % of control where 0% means no effect)
# Procedure, shortened: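 Quantitative HTS in HepG2 cells stably expressing an ARE-beta-lactamase reporter; 16 h compound exposure at 37 C, followed by 2 h room-temperature incubation with LiveBLAzer B/G FRET substrate and fluorescence measurement.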
# [7] = qHTS assay for small molecule activators of the p53 signaling pathway (AID 651743; active = well fitted activation curve with a large enough effect in the signal ratio, not every such curve was filed as active; the % refers to the signal ratio; also: series mostly up to about 92 µM; % of control where 0% means no effect); details: HCT-116 p53RE-bla, beta-lactamase FRET ratio, 16 h; stronger effect = higher value
# Procedure, shortened: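 Read-out is fluorescence intensity from the LiveBLAzer B/G FRET substrate, added for 2 hours at room temperature after HCT-116 p53RE-bla cells had been incubated with compounds for 16 hours at 37 C.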
# [8] = molecular target: Tumor necrosis factor (Homo sapiens) (UniProt P01375); experiment: qHTS assay to identify small molecules that stimulate Tumor Necrosis Factor-alpha (TNF-alpha) secretion (AID 651757; active = well fitted curve in the direction sought with a large enough effect in the signal ratio; the % refers to the signal ratio; also: 0% is about no effect)
# Procedure, shortened: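 Read-out is HTRF, a TR-FRET sandwich of cryptate- and XL665-labeled anti-TNF-alpha antibodies detecting cytokine secreted by THP-1 cells. Cells had been incubated with test compounds at 37 C for 17 hrs beforehand.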
# [9] = qHTS assay to identify small molecules that stimulate interleukin-8 (IL-8) secretion (AID 651758; active = well fitted activation curve with a large enough effect in the signal ratio; the % refers to the signal ratio; also: 0% is about no effect)
# Procedure, shortened: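 Secreted IL-8 measured by TR-FRET sandwich (cryptate and XL665 antibodies) from THP-1 cells exposed to compound overnight (16 hrs, 37 C).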
# [10] = qHTS assay for environmental chemicals that activate the Aryl hydrocarbon Receptor (AhR) signaling pathway (AID 651777); details: 1A2-DRE human hepatoma cells, luciferase, 24 h; activation: stronger effect = higher value; also: % of control where 0% means no effect; nearly all actives have a fitted effect of over 15% in size
# Procedure, shortened: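 1A2-DRE human hepatoma reporter line; 1,200 cells/well; cmpd or DMSO 24 h, 37 C/5% CO2; One-Glo 30 min RT; luciferase lum.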
# [11] = molecular target: Peroxisome proliferator-activated receptor alpha (Homo sapiens) (UniProt Q07869); experiment: qHTS assay for small molecule agonists of the peroxisome proliferator-activated receptor alpha (PPARalpha) signaling pathway (AID 651778); details: PathHunter PPARalpha complementation, chemiluminescence, 6 h; stronger effect = higher value; also: % of control where 0% means no effect
# Procedure, shortened: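 Chemiluminescence from complemented enzyme reported PPARalpha activation in cells after 6 hr of compound treatment at 37 C. The detection reagent was incubated for 60 min at room temperature, and compounds were scored as agonists.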
# [12] = qHTS assay for small molecule agonists of the antioxidant response element (ARE) signaling pathway measured by Nrf2-dependant transcriptional activity (AID 720636; active = well fitted curve in the direction sought with a large enough effect in the repeat runs; an effect the other way counts as inactive or inconclusive;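 also: HepG2 cells with an ARE-driven luciferase reporter; % of control where 0% means no effect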)
# Procedure, shortened: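 Cells: ARE-luc HepG2 with Nrf2-responsive luciferase. Medium contained 1% dialyzed FBS. Compound exposure lasted 16 hr at 37 C and 5% CO2, followed by ONE-Glo luciferase detection.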
# [13] = qHTS assay for small molecule antagonists of the retinoid-related orphan receptor gamma (ROR-gamma) signaling pathway - cell viability counter screen (AID 720652; active = well fitted curve in the direction sought with a large enough effect in the repeat runs; an effect the other way counts as inactive or inconclusive;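 also: series mostly up to about 92 µM; compound exposure lasted 16 hr before ATP read; % is scaled to controls: 0 for no effect and ±100 for the full control effect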)
# Procedure, shortened: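 Luminescence from CellTiter-Glo after 30 min at room temperature reported cellular ATP as the cytotoxicity measure. Cells were the CHO reporter line with doxycycline-induced ROR-gamma expression, exposed to compound for 16 hr at 37 C.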
# [14] = qHTS assay for small molecule agonists of the antioxidant response element (ARE) signaling pathway measured by Nrf2-dependant transcriptional activity - cell viability counter screen (AID 720653; active = well fitted curve in the direction sought with a large enough effect in the repeat runs; an effect the other way counts as inactive or inconclusive; also: % is scaled to controls: 0 for no effect and ±100 for the full control effect); details: ARE-bla HepG2 viability, CellTiter-Glo ATP luminescence, 16 h; stronger effect = lower value
# Procedure, shortened: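 Cytotoxicity counter screen: intracellular ATP quantified by CellTiter-Glo luminescence in the same ARE-bla HepG2 plates, after 16 h compound exposure and a 2 h beta-lactamase substrate step.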
# [15] = qHTS assay for small molecule agonists of retinoid X receptor alpha signaling (AID 588544; calls by dose curve;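 as to activation: 0% = DMSO basal wells and 100% = reference agonist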); details: HEK293T RXRa-UAS-bla, beta-lactamase reporter, 18 h; 530 nm emission
# [16] = molecular target: Retinoic acid receptor RXR-alpha (Homo sapiens) (UniProt P19793); experiment: as above
# [17] = qHTS assay for small molecule activators of the nuclear factor-kappa B (NF-kB) signaling pathway (AID 651749; active = well fitted activation curve with a large enough effect in the signal ratio; the % refers to the signal ratio; also: series mostly up to about 77 µM; % of control where 0% means no effect); details: NF-kB-bla ME-180 cells, beta-lactamase FRET ratio, 16 h; stronger effect = higher value
# Procedure, shortened: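 Readout: beta-lactamase reporter driven by an NF-kB response element, detected fluorescently as loss of FRET. Cells were the ME-180 line, treated 16 hr at 37C with pin-transferred compound.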
# [18] = qHTS assay for small molecule disruptors of the mitochondrial membrane potential - 1 hr assay (AID 651754; calls by dose curve; also: % is scaled to controls: 0 for no effect and ±100 for the full control effect; nearly all actives have a fitted effect of over 35% in size)
# Procedure, shortened: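 HepG2, 2,000 cells/well, overnight attachment; cpd or DMSO 1 hr, 37C/5% CO2; Mito-MPS dye 30 min, 37C; fluorescence monomer (490/535) and aggregate (540/590).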
# [19] = qHTS assay for small molecule disruptors of the mitochondrial membrane potential - 5 hr assay (AID 651755; calls by dose curve; also: % is scaled to controls: 0 for no effect and ±100 for the full control effect; nearly all actives have a fitted effect of over 40% in size)
# Procedure, shortened: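 HepG2, 2,000 cells/well, overnight attach; cpd or DMSO 5 hr, 37C/5% CO2; Mito-MPS 30 min 37C; fluor 490/535 + 540/590 nm.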
# [20] = molecular target: Nuclear receptor ROR-gamma (Homo sapiens) (UniProt P51449); experiment: qHTS assay for small molecule antagonists of the retinoid-related orphan receptor gamma (ROR-gamma) signaling pathway (AID 651802);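 also: luciferase reporter luminescence driven by ROR response element; series mostly up to about 92 µM; % is scaled to controls: 0 for no effect and ±100 for the full control effect; nearly all actives have a fitted effect of over 60% in size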
# Procedure, shortened: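 CHO, TET-inducible ROR + RORE-LUC reporter, 1536-well qHTS. Compound pinned, doxycycline added, 16hr 37C/5% CO2. ONE-Glo, 30 min RT, luminescence; signal drop scored as antagonism.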
# Tumor necrosis factor (Homo sapiens), sequence (P01375 whole entry, looked up): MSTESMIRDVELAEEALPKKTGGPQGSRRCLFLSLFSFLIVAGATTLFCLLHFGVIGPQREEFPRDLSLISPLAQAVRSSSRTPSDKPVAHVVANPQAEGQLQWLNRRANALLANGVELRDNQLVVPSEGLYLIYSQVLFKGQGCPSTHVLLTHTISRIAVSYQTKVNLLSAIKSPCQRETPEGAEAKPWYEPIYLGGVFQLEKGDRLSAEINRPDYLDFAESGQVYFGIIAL
# Retinoic acid receptor RXR-alpha (Homo sapiens), sequence (P19793 whole entry, looked up): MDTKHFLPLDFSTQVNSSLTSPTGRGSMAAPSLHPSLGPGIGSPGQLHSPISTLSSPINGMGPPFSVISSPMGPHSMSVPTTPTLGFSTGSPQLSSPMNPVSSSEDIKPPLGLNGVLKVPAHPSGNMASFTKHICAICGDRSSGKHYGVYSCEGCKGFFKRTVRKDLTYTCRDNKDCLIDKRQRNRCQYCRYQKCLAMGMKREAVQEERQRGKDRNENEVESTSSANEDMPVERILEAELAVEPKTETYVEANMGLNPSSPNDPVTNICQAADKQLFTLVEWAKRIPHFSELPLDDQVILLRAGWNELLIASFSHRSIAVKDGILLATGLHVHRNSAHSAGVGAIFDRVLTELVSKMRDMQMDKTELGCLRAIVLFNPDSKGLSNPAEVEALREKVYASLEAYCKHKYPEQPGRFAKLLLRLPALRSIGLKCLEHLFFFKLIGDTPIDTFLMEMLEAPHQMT
# Thyroid hormone receptor beta (Homo sapiens), sequence (P10828 whole entry, looked up): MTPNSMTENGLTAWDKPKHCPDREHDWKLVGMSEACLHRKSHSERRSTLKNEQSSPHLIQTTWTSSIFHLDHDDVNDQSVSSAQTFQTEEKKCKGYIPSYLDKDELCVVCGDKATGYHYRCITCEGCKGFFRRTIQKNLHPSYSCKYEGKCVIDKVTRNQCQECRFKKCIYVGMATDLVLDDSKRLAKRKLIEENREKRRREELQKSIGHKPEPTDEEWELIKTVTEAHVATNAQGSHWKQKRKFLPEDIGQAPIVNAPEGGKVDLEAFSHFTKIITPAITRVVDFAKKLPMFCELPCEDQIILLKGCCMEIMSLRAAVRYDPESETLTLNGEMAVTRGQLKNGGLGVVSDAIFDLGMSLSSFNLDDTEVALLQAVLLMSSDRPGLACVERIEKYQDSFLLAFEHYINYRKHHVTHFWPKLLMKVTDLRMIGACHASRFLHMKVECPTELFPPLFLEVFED
# Voltage-gated inwardly rectifying potassium channel KCNH2 (Homo sapiens), sequence (Q12809 whole entry, looked up): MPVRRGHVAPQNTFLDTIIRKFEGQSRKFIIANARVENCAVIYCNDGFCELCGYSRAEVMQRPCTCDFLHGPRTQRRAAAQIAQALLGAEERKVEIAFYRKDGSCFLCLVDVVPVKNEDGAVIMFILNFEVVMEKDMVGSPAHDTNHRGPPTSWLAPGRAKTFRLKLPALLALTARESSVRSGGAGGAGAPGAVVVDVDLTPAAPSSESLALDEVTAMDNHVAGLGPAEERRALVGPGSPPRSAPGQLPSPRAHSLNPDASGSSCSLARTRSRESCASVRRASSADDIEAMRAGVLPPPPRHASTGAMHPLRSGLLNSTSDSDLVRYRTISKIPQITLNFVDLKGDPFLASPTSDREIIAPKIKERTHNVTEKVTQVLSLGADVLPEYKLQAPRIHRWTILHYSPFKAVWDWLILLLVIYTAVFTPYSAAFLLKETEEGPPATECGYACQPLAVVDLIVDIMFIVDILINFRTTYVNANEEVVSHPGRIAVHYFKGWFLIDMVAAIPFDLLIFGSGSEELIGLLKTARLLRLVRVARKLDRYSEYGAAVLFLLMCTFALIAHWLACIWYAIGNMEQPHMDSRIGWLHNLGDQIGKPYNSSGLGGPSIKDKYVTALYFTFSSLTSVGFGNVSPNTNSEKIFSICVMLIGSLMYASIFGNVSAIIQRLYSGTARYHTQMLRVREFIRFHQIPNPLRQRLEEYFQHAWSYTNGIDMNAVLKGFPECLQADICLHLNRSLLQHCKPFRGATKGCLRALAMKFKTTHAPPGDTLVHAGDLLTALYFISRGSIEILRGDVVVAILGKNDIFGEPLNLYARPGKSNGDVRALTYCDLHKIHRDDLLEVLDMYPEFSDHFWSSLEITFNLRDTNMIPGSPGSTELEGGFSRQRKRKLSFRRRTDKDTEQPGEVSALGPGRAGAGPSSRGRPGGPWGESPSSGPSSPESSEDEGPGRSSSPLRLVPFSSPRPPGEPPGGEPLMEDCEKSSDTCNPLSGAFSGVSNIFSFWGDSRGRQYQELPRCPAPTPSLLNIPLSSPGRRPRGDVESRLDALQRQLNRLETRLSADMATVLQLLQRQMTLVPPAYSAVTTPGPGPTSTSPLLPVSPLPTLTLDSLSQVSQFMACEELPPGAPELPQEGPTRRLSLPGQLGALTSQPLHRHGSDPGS
# Peroxisome proliferator-activated receptor alpha (Homo sapiens), sequence (Q07869 whole entry, looked up): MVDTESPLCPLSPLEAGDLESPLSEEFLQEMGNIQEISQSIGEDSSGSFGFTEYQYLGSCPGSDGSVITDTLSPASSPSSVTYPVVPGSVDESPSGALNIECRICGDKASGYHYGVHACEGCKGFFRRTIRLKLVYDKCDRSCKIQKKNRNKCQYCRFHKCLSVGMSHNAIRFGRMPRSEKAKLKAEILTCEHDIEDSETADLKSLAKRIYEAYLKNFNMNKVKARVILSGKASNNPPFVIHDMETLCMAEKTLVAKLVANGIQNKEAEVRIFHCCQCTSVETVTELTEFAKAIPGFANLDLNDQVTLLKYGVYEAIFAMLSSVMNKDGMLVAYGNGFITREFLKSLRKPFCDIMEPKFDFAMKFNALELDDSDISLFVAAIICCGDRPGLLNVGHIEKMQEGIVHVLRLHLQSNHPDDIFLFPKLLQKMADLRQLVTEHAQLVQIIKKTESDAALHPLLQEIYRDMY
# Nuclear receptor ROR-gamma (Homo sapiens), sequence (P51449 whole entry, looked up): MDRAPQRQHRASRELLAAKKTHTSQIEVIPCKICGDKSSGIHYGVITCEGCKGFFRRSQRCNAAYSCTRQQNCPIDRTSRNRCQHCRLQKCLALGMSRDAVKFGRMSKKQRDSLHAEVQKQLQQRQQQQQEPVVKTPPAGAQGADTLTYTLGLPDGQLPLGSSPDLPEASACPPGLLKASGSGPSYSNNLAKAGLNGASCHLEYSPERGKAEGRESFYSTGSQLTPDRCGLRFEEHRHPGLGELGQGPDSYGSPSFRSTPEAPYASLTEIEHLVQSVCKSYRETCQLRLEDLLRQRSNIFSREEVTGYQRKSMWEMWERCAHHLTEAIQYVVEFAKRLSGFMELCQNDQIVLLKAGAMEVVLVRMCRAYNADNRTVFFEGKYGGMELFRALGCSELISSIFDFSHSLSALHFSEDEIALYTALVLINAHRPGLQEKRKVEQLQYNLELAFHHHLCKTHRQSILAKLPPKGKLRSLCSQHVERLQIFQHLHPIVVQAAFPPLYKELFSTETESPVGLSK
SMILES,outcome [1],max response [2] [%],max response [3],activity change % (negative = inhibition) [4],Potency [5],Potency [6],activation [7],Potency [8],Potency [9],activation [10],max response [11],outcome [12],Potency [13],max response [14],max response [15] [%],outcome [16],activation [17],Potency [18],Potency [19],Potency [20]
Nc1nc2ccccc2[nH]1,inactive,-22,-2.52% (inactive),16% (inactive),inactive,inactive,1.82% (inactive),inactive,inactive,11.9% (inactive),-2.62% (inactive),inactive,inactive,-4.79% (inactive),,,,,,
CCOCCO,,1.51,7.78% (inactive),-11.8% (inactive),,inactive,-2.61% (inactive),inactive,,-0.327% (inactive),-5.75% (inactive),inactive,inactive,10.2% (inactive),9.04,inactive,-1.02% (inactive),inactive,inactive,
CN(C)CCCNCCCN,,-5.37,0.789% (inactive),,inactive,,-2.59% (inactive),inactive,,0.0352% (inactive),-2.56% (inactive),inactive,inactive,-2.03% (inactive),-7.09,inactive,,inactive,inactive,inactive
C1CCOC1,,-8.68,0.04% (inactive),,inactive,inactive,1.06% (inactive),inactive,,0.0348% (inactive),-1.78% (inactive),inactive,inactive,5.55% (inactive),-14.4,inactive,1.14% (inactive),,,
COc1ccc(OC)cc1,,-6.6,0.277% (inactive),,inactive,,1.53% (inactive),inactive,,0.641% (inactive),-4.92% (inactive),inactive,inactive,4.82% (inactive),-11,inactive,-2.07% (inactive),inactive,inactive,inactive
O=C(O[C@@H](C(=O)O)[C@@H](OC(=O)c1ccccc1)C(=O)O)c1ccccc1,,4.27,-0.94% (inactive),,,,-2.28% (inactive),inactive,,-0.0103% (inactive),3.38% (inactive),inactive,inactive,-4.37% (inactive),-17.8,inactive,0.306% (inactive),inactive,inactive,
C[C@@H]1CC2(OC[C@]3(C)O[C@H]23)O[C@H]2C[C@@]3(C)[C@@H]4CC[C@H]5C(C)(C)C(O[C@@H]6OC[C@@H](O)[C@H](O)[C@H]6O)CC[C@@]56C[C@@]46CC[C@]3(C)[C@@H]12 (some centres not stated),inactive,,,4.18% (inactive),inactive,,-7.18% (inactive),inactive,,-1.5% (inactive),0.712% (inactive),inactive,inactive,-3.07% (inactive),,,-1.67% (inactive),,inactive,
O=C(O)c1cccc(Cl)c1Cl,,-3.86,-4.53% (inactive),,inactive,inactive,-0.257% (inactive),inactive,,-1.06% (inactive),-2.92% (inactive),inactive,inactive,3.31% (inactive),-8.8,inactive,0.0203% (inactive),inactive,inactive,
